# Experimental data: PubChem BioAssay (NCATS)
# Inconclusive results are not listed. Entries that show only a call come without a potency. The source made the active and inactive calls. Unless noted, calls follow the shape of the full dose curve.
# Experiments:
# [1] = biological target: Estrogen receptor (Homo sapiens) (UniProt P03372); test: qHTS assay for small molecule antagonists of estrogen receptor alpha signaling (AID 588513; active = well fitted curve in the direction sought with a large enough effect in the signal ratio, with a control signal flat, not every such curve was filed as active; the % refers to the signal ratio)
# Summary of the method: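 Beta-lactamase reporter, antagonist mode, HEK 293 GripTite cells; 0.5nM E2 stimulus, 18 h, 37 C; CCF4 dye 2 h RT; fluorescence. IC50 and efficacy from Hill fits, normalized to E2 and DMSO.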
# [2] = biological target: Estrogen receptor (Homo sapiens) (UniProt P03372); test: qHTS assay for small molecule agonists of estrogen receptor alpha signaling (AID 588514); also: potency is read from the fitted curve at half-maximal effect; nearly all actives have a fitted effect of over 70% in size
# Summary of the method: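 Efficacy is expressed against 20 nM 17-beta-estradiol (100%) and DMSO basal (0%); EC50 from Hill equation. Assay: beta-lactamase reporter in ER-alpha-UAS-bla HEK 293 cells, 18 h compound incubation, CCF4 detection.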
# [3] = biological target: Bile acid receptor (Homo sapiens) (UniProt Q96RI1); test: qHTS assay for small molecule antagonists of farnesoid X receptor signaling (AID 588526)
# Summary of the method: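 Concentration-response titrations were fitted to the Hill equation for half-maximal inhibition and maximal response, with data normalised to 50 uM chenodeoxycholic acid and DMSO control wells. Cells: FXR-UAS-bla HEK293T, dialyzed FBS.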
# [4] = qHTS assay for small molecule antagonists of peroxisome proliferator-activated receptor delta signaling (AID 588535; active = well fitted inhibition curve with a large enough effect in the signal ratio, with a control signal flat, not every such curve was filed as active; the % refers to the signal ratio;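 as to max response: cells co-treated with a PPAR-delta agonist as stimulator during compound exposure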); conditions: HEK293T PPARd-UAS-bla, beta-lactamase FRET ratio, 18 h; 460 nm channel
# Summary of the method: (§1)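 Inhibition of PPAR-delta response element-driven beta-lactamase expression is measured in HEK293T cells exposed to a compound titration series for 18 hrs at 37 C. Half-maximal inhibition comes from Hill equation fitting.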
# [5] = biological target: Peroxisome proliferator-activated receptor delta (Homo sapiens) (UniProt Q03181); test: as above
# Summary of the method: as §1
# [6] = biological target: Peroxisome proliferator-activated receptor gamma (Homo sapiens) (UniProt P37231); test: qHTS assay for small molecule agonists of peroxisome proliferator-activated receptor gamma signaling (AID 588536; active = well fitted curve in the direction sought with a large enough effect in the signal ratio, with a control signal flat, not every such curve was filed as active; the % refers to the signal ratio)
# Summary of the method: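 Compound treatment: 16 h, 37 C, HEK293 GeneBLAzer cells. Detection: CCF4, 2 h RT. Values: Hill-fit EC50, efficacy as % of 2 uM rosiglitazone.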
# [7] = biological target: Vitamin D3 receptor (Homo sapiens) (UniProt P11473); test: qHTS assay for small molecule antagonists of vitamin D receptor signaling (AID 588541);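 also: receptor activated by calcitriol during compound treatment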
# Summary of the method: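 VDR-UAS-bla HEK293T cells (2000/well, 2% charcoal-stripped FBS) were treated with titrated compounds plus 1-alpha,25-dihydroxyvitamin D3 (50 nM or 3 nM final) for 16 h at 37 C. CCF4 beta-lactamase fluorescence was read; Hill fits gave IC50.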
# [8] = biological target: Vitamin D3 receptor (Homo sapiens) (UniProt P11473); test: qHTS assay for small molecule agonists of vitamin D receptor signaling (AID 588543)
# Summary of the method: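 β-lactamase reporter, VDR-UAS-bla HEK293T, agonist mode. Cells plated 5 h at 37 °C, compound titration 16 h at 37 °C, CCF4 dye 2 h RT, ratio 460/530 nm. Hill fit → EC50, efficacy vs 50 nM 1α,25-(OH)2D3.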
# [9] = qHTS assay for small molecule agonists of retinoid X receptor alpha signaling (AID 588544); conditions: HEK293T RXRa-UAS-bla, beta-lactamase reporter, 18 h; 530 nm emission
# [10] = biological target: Thyroid hormone receptor beta (Homo sapiens) (UniProt P10828); test: qHTS assay for small molecule agonists of thyroid hormone receptor beta signaling (AID 588545)
# Summary of the method: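 Cells (2500/well) were seeded, incubated 4 hrs at 37 C, dosed with a compound series, incubated 18 hrs, loaded with CCF4 dye for 2 hrs at RT, then read for fluorescence. Data were scaled between DMSO (0%) and 10 nM T3 (100%).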
# [11] = qHTS assay for small molecule antagonists of retinoid X receptor alpha signaling (AID 588546; active = well fitted inhibition curve with a large enough effect in the signal ratio, with a control signal flat, not every such curve was filed as active; the % refers to the signal ratio;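 also: cells stimulated with 9-cis-retinoic acid as agonist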); conditions: HEK293T RXRa-UAS-bla, beta-lactamase ratio, antagonist mode; measured here: W530 green channel, cytotoxicity proxy
# Summary of the method: (§2)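 Beta-lactamase reporter inhibition, read as CCF4 fluorescence ratio (ex 405, em 460/530 nm) after 2 h at RT. HEK293T UAS-bla cells, 2500/well, were stimulated with 9-cis-RA at 500 or 100 nM final alongside test compound for 18 h at 37 C.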
# [12] = biological target: Retinoic acid receptor RXR-alpha (Homo sapiens) (UniProt P19793); test: as above; conditions: HEK293T RXRa-UAS-bla, beta-lactamase ratio, antagonist mode
# Summary of the method: as §2
# [13] = qHTS assay for small molecule agonists of the antioxidant response element (ARE) signaling pathway (AID 651741; active = well fitted activation curve with a large enough effect in the signal ratio; the % refers to the signal ratio; also: potency is read from the fitted curve at half-maximal effect)
# Summary of the method: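 Reporter: beta-lactamase under ARE, stably in HepG2. Exposure: 16 h, 37 C, compounds delivered in DMSO by pin tool after 5 h cell preincubation. Readout: FRET substrate fluorescence after 2 h at RT.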
# [14] = qHTS assay for small molecule activators of the p53 signaling pathway (AID 651743; active = well fitted activation curve with a large enough effect in the signal ratio, not every such curve was filed as active; the % refers to the signal ratio); conditions: HCT-116 p53RE-bla, beta-lactamase FRET ratio, 16 h; activation: stronger effect = higher value
# Summary of the method: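 Agonist-mode quantitative HTS in HCT-116 cells carrying a p53-response-element beta-lactamase reporter; 16 h compound treatment at 37 C, then FRET substrate loading for 2 h at room temperature and fluorescence read.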
# [15] = qHTS assay for small molecule activators of the nuclear factor-kappa B (NF-kB) signaling pathway (AID 651749; active = well fitted activation curve with a large enough effect in the signal ratio; the % refers to the signal ratio); conditions: NF-kB-bla ME-180 cells, beta-lactamase FRET ratio, 16 h; stronger effect = higher value
# Summary of the method: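 Human ME-180 cervical cells with an NF-kB-bla construct; compounds added via 23 nL pin transfer, DMSO as vehicle; incubation 16 hr. Reporter activity measured by FRET disruption.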
# [16] = qHTS assay for environmental chemicals that activate the Aryl hydrocarbon Receptor (AhR) signaling pathway (AID 651777; active = well fitted curve in the direction sought with a large enough effect; an effect the other way counts as inactive or inconclusive; also: nearly all actives have a fitted effect of over 15% in size); conditions: 1A2-DRE human hepatoma cells, luciferase, 24 h; activation: stronger effect = higher value
# Summary of the method: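 Measured luciferase activity, read 30 min after One-Glo addition at room temperature, from human hepatoma cells bearing a dioxin response element–CYP1A2 promoter reporter and exposed to compound for 24 hr at 37 C.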
# [17] = system: ATS189; test: qHTS profiling for inhibitors of Plasmodium falciparum proliferation (AID 504749; active = well fitted curve in the direction sought with a large enough effect; an effect the other way counts as inactive or inconclusive; also: nearly all actives have a fitted effect of over 60% in size); conditions: P. falciparum in erythrocytes, SYBR Green DNA, 72 h; series mostly up to 28.7 µM
# Summary of the method: (§3)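 Quantitative HTS: compounds pinned into medium, infected erythrocytes added (0.3% parasitemia, 2.5% hematocrit), 72 h culture at 37 C under 5% CO2. Saponin/Triton lysis with SYBR Green I, overnight RT, then fluorescence read.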
# [18] = system: Dd2; test: as above; conditions: P. falciparum in erythrocytes, SYBR Green DNA, 72 h; series mostly up to 28.7 µM
# Summary of the method: as §3
# [19] = system: PC15; test: as above; conditions: P. falciparum in erythrocytes, SYBR Green DNA, 72 h; series mostly up to 28.7 µM
# Summary of the method: as §3
# [20] = biological target: Nuclear receptor subfamily 1 group I member 2 (Rattus norvegicus) (UniProt Q9R1A7); test: qHTS assay for small molecule activators of the rat pregnane X receptor (rPXR) signaling pathway (AID 651751; call rule not given here); conditions: rPXR reporter cells, luciferase (One-Glo), 24 h
# Sequence of Nuclear receptor subfamily 1 group I member 2 (Rattus norvegicus) (Q9R1A7 whole entry, looked up): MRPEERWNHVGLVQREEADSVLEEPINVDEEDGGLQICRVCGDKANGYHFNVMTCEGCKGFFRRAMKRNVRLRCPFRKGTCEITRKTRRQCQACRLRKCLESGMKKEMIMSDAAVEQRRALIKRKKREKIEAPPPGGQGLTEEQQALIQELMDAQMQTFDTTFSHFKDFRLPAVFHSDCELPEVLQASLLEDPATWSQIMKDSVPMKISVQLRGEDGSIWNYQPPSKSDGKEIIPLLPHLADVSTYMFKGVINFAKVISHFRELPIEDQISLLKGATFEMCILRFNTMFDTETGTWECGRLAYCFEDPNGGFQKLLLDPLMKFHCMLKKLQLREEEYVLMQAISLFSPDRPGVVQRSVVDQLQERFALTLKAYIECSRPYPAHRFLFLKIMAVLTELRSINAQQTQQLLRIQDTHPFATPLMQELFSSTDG
# Sequence of Estrogen receptor (Homo sapiens) (P03372 whole entry, looked up): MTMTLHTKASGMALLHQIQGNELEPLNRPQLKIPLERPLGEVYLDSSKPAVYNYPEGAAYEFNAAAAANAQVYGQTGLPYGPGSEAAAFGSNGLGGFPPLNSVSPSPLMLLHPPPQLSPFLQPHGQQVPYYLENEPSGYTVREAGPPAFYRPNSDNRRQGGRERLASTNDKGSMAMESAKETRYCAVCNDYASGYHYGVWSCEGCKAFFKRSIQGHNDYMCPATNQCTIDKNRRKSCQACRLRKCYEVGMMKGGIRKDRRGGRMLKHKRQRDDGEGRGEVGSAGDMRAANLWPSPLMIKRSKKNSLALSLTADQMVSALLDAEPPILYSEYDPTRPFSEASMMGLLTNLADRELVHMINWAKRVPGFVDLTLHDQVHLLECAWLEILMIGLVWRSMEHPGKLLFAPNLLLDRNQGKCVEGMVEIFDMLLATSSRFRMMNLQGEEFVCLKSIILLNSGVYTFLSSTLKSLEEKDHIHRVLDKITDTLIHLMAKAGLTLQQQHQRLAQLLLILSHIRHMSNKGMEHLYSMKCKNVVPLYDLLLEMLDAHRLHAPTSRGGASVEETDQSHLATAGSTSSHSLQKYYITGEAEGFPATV
# Sequence of Vitamin D3 receptor (Homo sapiens) (P11473 whole entry, looked up): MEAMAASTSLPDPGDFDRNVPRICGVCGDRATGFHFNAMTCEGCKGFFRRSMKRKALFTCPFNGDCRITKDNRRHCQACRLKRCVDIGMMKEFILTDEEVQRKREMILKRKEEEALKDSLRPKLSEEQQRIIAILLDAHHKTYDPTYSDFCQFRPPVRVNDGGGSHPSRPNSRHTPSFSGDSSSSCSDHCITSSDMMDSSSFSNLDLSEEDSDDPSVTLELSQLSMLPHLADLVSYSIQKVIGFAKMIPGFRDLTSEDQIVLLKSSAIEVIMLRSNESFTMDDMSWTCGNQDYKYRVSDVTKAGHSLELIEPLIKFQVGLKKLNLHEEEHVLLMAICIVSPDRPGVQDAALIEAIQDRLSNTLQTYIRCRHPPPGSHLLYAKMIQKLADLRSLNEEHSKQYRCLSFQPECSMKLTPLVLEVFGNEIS
# Sequence of Bile acid receptor (Homo sapiens) (Q96RI1 whole entry, looked up): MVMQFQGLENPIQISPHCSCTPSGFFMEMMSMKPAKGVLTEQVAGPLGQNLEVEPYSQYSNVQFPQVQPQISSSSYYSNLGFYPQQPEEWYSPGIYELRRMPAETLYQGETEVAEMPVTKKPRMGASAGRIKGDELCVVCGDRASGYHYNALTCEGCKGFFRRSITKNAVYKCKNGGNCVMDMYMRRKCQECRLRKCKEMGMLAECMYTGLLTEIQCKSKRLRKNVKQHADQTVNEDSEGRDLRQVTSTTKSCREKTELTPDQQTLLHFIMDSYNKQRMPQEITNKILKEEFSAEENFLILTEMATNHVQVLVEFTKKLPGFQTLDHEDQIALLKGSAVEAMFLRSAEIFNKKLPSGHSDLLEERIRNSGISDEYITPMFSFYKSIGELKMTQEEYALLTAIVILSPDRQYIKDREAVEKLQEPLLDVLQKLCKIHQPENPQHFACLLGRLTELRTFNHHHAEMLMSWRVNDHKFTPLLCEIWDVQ
# Sequence of Peroxisome proliferator-activated receptor delta (Homo sapiens) (Q03181 whole entry, looked up): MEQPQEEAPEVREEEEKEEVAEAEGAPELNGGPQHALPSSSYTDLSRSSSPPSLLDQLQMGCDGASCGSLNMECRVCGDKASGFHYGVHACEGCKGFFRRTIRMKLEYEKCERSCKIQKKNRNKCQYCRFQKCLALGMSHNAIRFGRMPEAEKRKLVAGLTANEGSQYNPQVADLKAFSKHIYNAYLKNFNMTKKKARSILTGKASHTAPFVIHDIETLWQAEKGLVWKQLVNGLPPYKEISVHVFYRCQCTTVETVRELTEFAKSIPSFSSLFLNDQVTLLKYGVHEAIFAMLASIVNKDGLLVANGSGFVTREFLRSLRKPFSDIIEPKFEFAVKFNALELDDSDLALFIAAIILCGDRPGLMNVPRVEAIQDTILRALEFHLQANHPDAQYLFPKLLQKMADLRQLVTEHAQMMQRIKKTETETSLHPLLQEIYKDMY
# Sequence of Thyroid hormone receptor beta (Homo sapiens) (P10828 whole entry, looked up): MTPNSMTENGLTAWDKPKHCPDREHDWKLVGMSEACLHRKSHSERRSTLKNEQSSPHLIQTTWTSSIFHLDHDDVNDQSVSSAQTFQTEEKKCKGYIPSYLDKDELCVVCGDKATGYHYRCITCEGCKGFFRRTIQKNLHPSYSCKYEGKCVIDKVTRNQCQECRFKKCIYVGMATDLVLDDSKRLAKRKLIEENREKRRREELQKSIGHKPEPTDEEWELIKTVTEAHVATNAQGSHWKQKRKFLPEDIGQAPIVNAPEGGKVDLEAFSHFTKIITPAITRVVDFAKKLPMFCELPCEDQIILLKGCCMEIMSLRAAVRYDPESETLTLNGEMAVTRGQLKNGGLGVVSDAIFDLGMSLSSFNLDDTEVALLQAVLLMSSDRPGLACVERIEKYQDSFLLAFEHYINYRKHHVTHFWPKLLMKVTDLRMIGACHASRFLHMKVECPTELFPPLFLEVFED
# Sequence of Retinoic acid receptor RXR-alpha (Homo sapiens) (P19793 whole entry, looked up): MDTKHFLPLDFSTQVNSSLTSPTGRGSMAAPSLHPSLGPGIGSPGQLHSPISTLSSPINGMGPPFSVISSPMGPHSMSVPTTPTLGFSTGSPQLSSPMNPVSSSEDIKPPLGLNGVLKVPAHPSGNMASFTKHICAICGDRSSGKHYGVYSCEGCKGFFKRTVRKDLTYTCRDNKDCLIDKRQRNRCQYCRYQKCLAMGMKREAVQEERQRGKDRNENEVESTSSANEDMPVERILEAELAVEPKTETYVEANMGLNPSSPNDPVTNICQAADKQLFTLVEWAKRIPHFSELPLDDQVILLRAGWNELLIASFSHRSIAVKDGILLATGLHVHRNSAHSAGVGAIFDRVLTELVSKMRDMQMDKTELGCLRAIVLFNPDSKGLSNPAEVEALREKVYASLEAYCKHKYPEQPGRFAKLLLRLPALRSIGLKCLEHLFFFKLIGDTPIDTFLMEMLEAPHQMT
# Sequence of Peroxisome proliferator-activated receptor gamma (Homo sapiens) (P37231 whole entry, looked up): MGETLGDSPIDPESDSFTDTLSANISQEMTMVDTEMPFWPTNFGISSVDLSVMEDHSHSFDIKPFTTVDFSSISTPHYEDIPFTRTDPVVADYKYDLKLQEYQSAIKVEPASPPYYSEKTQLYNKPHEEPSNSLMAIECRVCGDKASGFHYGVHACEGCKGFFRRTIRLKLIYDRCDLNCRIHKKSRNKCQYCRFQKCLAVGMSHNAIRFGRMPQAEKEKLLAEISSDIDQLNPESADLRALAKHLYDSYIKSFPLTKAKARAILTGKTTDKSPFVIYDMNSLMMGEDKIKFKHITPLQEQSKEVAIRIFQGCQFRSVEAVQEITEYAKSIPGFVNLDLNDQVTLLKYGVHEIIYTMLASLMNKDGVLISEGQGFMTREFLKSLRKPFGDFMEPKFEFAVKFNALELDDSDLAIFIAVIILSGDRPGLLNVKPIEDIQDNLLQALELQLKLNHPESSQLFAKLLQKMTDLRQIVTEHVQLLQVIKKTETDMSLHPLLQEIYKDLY
smiles,measurement,setting,value
N[C@@H](Cc1ccccc1)C(=O)O,outcome,[1],inactive
same,Potency,[2],11.2 µM (active)
same,Potency,[3],inactive
same,max response,[4],-16.9%
same,outcome,[5],inactive
same,outcome,[6],inactive
same,Potency,[7],inactive
same,Potency,[8],inactive
same,max response,[9],-4.85%
same,Potency,[10],inactive
same,max response,[11],-15%
same,max response,[12],7.11% (inactive)
same,Potency,[13],54.5 µM (active)
same,activation,[14],-1.26% (inactive)
same,activation,[15],0.13% (inactive)
same,activation,[16],-0.444% (inactive)
same,Potency,[17],inactive
same,Potency,[18],inactive
same,Potency,[19],inactive
same,max response,[20],-0.251% (inactive)
